# DT40 TDP1 no CPT: qHTS for Inhibitors of human tyrosyl-DNA phosphodiesterase 1 (TDP1): qHTS in cells in absence of CPT. DT40 Tdp1-/- hTDP1 cells, no CPT, ATP luminescence, 48 h. Potency, µM (doses to about 46.2 µM), without a hit: at the highest dose activity change, negative = growth inhibition, usual class: inhibitors. 15% of 420,000 active. AID 686978, 2013; also: nearly all actives have a fitted effect of over 55% in size
#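 Luminescent ATP content (CellTiter-Glo) served as the growth readout. Knockout chicken DT40 cells expressing human TDP1 were exposed to compounds without camptothecin for a minimum 48 hr at 37 °C.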
# PLK1 PBD inh: blocks phosphopeptide binding to human PLK1 polo-box domain | Plk1 PBD binding of FITC phosphopeptide, fluorescence polarization | Potency, µM, without a hit: max response, negative = inhibition, most hits filed as inhibitors | 2.8% of 360,000 active; also: series mostly up to about 57 µM; nearly all actives have a fitted effect of over 65% in size
# TDP1 block: TDP1 (human) enzyme inhibition; 0.28% of 350,000 active; AID 485290; recombinant TDP1, AlphaScreen DNA substrate cleavage; Potency, µM (titrated, usually from 130 µM), without a hit: at the top dose activity change, negative = inhibition, hits mostly inhibitors; Q9NUW8; also: nearly all actives have a fitted effect of over 40% in size
#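 Enzyme-compound mixtures sat 15 min at room temperature, followed by a 5 min reaction with 15 nM final substrate and 10 min with AlphaScreen beads. Recombinant human Tdp1 was used at 1 nM final.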
# DT40 TDP1 CPT: growth inhibition of DT40 Tdp1-/-;hTDP1 cells with camptothecin (screen for TDP1 inhibitors) | chicken DT40 Tdp1-/-;hTDP1 cells + 20 nM CPT, ATP luminescence, 48 h | Potency, µM (top dose mostly 46.2 µM), for inactives: at the highest dose activity change, negative = growth inhibition, hits mostly inhibitors | 12% of 420,000 active | AID 686979; also: nearly all actives have a fitted effect of over 55% in size
#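 Cell growth measured by CellTiter-Glo luminescence after a minimum 48 h, 37 C compound exposure with 20 nM CPT in Tdp1-knockout DT40 cells stably expressing hTDP1, seeded 400/well; qHTS titration format.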
# VDR inhibitor: vitamin D3 receptor (human) inhibition | P11473 | VDR-SRC2-3 peptide fluorescence polarization, 2 h | 0.93% of 400,000 active | Potency, µM, for the others: max response, negative = inhibition, most hits filed as inhibitors
# Target sequence (P11473 whole entry, looked up): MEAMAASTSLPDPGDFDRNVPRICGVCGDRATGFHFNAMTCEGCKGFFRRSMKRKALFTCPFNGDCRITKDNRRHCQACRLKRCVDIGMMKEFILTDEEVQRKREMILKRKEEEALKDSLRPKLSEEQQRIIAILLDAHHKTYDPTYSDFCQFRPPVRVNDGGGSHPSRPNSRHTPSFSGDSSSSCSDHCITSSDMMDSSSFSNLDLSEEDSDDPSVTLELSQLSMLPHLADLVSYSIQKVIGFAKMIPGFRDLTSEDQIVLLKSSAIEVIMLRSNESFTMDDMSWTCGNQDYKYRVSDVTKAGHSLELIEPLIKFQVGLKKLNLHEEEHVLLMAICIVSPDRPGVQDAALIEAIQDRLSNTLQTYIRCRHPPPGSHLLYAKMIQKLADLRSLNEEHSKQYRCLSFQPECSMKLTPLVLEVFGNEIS
#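 After 23 nl compound addition and a short centrifugation, plates sat for 2 hours at ambient temperature; polarization of fluorescence then indicated loss of VDR binding to peptide SRC2-3.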
# GCN5L2 inh: GCN5L2 (KAT2A) acetyltransferase inhibition; AID 504327; Potency, µM (series often up to 58.9 µM), for the others: at the top dose activity change, negative = inhibition, actives largely listed as inhibitors; 0.21% of 390,000 active; Q92830; GCN5L2 HAT assay, ThioGlo1 CoA-SH fluorescence
#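 Preincubate 20nM GCN5L2 with compound 15 min, RT → add 50uM ThioGlo1 + 75uM H3(1-25) + 70uM acetyl-CoA → read fluorescence 0 and 20 min. Primary qHTS; fluorescent artifacts likely.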
# Starred values were filed as active, the others as inactive; ? = inconclusive; nt = no result shown; ! = repeats disagree; [ ] = dose if it differs, or a comment. The list is not random: actives were taken first. Their share in the collection is about 18%. Calls follow the shape of the dose curve; as a rule, active = well fitted curve in the direction sought with a large enough effect; inconclusive = small, poorly fitted or top-dose-only effect, or another doubt; inactive = no such curve, though single readings can be large; an effect the other way counts as inactive or inconclusive. % is scaled to controls: 0 for no effect and ±100 for the full control effect; potency is read from the fitted curve at half-maximal effect.
SMILES,DT40 TDP1 no CPT,PLK1 PBD inh,TDP1 block,DT40 TDP1 CPT,VDR inhibitor,GCN5L2 inh
COCCN(C(=O)CCC(=O)Nc1cc(C)on1)C(C(=O)NC1CCCC1)c1ccc(C)cc1 (centres undefined),0.33µM*,?,-12%,?,-26%,-3%
COc1ccc(C2C(C(=O)O)CCC(=O)N2c2ccc(C)cc2)cc1OC (centres undefined),1%,-15%,2%,0%,2%,8%
CCCCCOc1ccc(C(=O)CCC(=O)Nc2ccc(NC(C)=O)cc2)cc1,-2%,-13%,nt,-6%,-4%,-6%
CCC(c1nc2ccccc2[nH]1)N(CCCn1ccnc1)C(=O)c1ccc(C(F)(F)F)cc1 (centres undefined),-20%,2%,nt,?,nt,nt
COc1ccc(Br)cc1Cn1nnc(C(=O)Nc2ccc(C)cc2C)c1N,?,nt,2%,-3%,0%,-9%
CCC1=C(OC(=O)N(CC)CC)N2C(=O)OC(=NCC3CC3)[C@]2(Cc2ccccc2)[C@H]2C1=CC[C@H]1C(=O)N(C)C(=O)[C@H]12,18µM*,-2%,4%,18µM*,?,-11%
CC(C)N1CN(c2ccccc2)C(=S)N(c2ccccc2)C1,23µM*,2%,4%,?,4%,-1%
COc1ccc2nc(C)cc(N3CC(C)OC(C)C3)c2c1 (centres undefined),-30%,-3%,4%,?,-2%,-4%
CCOc1ccc(NC(=S)Nc2ccc(OCc3ccccc3)cc2)cc1,-23%,1%,0%,?,-12%,-2%
Nc1ccn(C2OC(CCl)C(O)C2O)c(=O)n1 (centres undefined),3.7µM*,-2%,nt,2.6µM*,nt,nt
CCCOc1ccc(CN(C(=O)c2nc(SC(C)C)ncc2Cl)C2CCS(=O)(=O)C2)cc1 (centres undefined),15µM*,nt,-5%,?,15%,-14%
CC(=O)Nc1ccc(S(=O)(=O)N2CCN(S(=O)(=O)N3CCC(C)CC3)CC2)cc1,-16%,6%,0%,-25%,-4%,-2%
CC(C)(C)c1ccc(/C=N/NC(=S)NCc2ccccc2)cc1,?,-4%,4%,?,12%,-17%
Cc1ccc(/C=C/C(=O)Nc2ccc(S(=O)(=O)Nc3onc(C)c3C)cc2)cc1,0%,38µM*,nt,-4%,18%,-5%
Cc1c(NC(=O)c2cnc(Cl)c(Cl)c2)c(=O)n(-c2ccccc2)n1C,-16%,4%,-3%,6%,5%,-2%
COc1ccccc1N1CCN(C(=O)CCCCCn2c(=S)[nH]c3cc4c(cc3c2=O)OCO4)CC1,10µM*,3%,nt,?,nt,nt
O=C(Nc1ccc(Cl)cc1)c1cc(S(=O)(=O)Nc2ccccn2)ccc1Cl,16µM*,2%,nt,?,-4%,-7%
O=C(Nc1cccc(S(=O)(=O)N2CCCCC2)c1)c1ccccn1,-26%,-17%,-3%,-19%,-10%,0%
Cc1ccc(C(=O)Nc2ncc(Cc3ccc(SC(F)F)cc3)s2)cc1,1.3µM*,-15%,4%,1.2µM*,-9%,-2%
Cn1nc(C(C)(C)C)cc1C(=O)N1CCC(C)(C(=O)NS(=O)(=O)C2CC2)C1 (centres undefined),-16%,3%,nt,-19%,nt,nt
CCC(C)C(=O)OC1CCC=C2C=CC(C)C(CCC3CC(O)CC(=O)O3)C21 (centres undefined),23µM*,4%,nt,?,1%,nt
CCCN(CCC)CCNC(=O)c1nn(C)c2c1CS(=O)(=O)c1ccccc1-2,-11%,nt,1%,2%,10%,-6%
O=C(/C=C/c1ccccc1)Nc1scc(-c2ccccc2)c1C(=O)O,?,-14%,2%,-3%,-5%,2%
CC(CCN1C(Nc2ccccc2)=NC[C@@H]1Cc1ccccc1)c1ccccc1 (some centres undefined),18µM*,4%,nt,?,8%,7%
CCC(C)NC(=O)C1CCN(C(=O)c2ccc(-n3ccc4ccccc43)s2)CC1 (centres undefined),?,nt,3%,?,-3%,2%
SMILES,DT40 TDP1 no CPT,PLK1 PBD inh,TDP1 block,DT40 TDP1 CPT,VDR inhibitor,GCN5L2 inh
Cc1cc(C)c(C(=O)c2ccc(C(=O)N3CCCCC3)cc2)c(C)c1,-8%,-5%,1%,-25%,-7%,-3%
COc1ccc(NS(=O)(=O)c2ccc3oc4ccccc4c3c2)cn1,?,-6%,3%,23µM*,1%,-3%
COc1cccc(CNc2nnnn2C)c1OC,-1%,-6%,nt,-16%,-1%,-2%
CC(=O)c1sc(N/N=C\c2c(O)ccc3ccccc23)nc1C,0.92µM*,24%,nt,0.92µM*,14%,nt
CCCc1nc2ccc(Br)cn2c1Cc1ccccc1,2.9µM*,-10%,nt,4.6µM*,nt,nt
CCOc1ccc(CN(C)CC(=O)Nc2ccc3c(c2)CCC3)cc1OC,16µM*,-3%,4%,?,-16%,-7%
CN(C(=O)c1ccc(NC(=O)Cc2ccc(NC(=O)C3CCN(C(=O)C4CCC4)CC3)cc2)cc1)C1CC1,-14%,4%,11%,-13%,3%,-1%
CN(C)c1ccc(-c2ccnc3c2CC(C)(C(=O)NCc2cccs2)O3)cc1 (centres undefined),13µM*,6%,nt,16µM*,nt,nt
Cc1ccc(NC(=O)CN2C(=O)C(c3ccc(F)cc3)=NC23CCCCC3)c(C)c1,?,nt,8%,?,7%,-10%
O=C(CSc1ccc(Br)cc1)Nc1ccc(N2CCOCC2)cc1,1%,-13%,-3%,-14%,8%,4%
Cc1cccc(C(=O)N2CCNC(=O)C2CC(=O)Nc2cccc(Cl)c2)c1 (centres undefined),2%,-4%,1%,2%,-9%,2%
C=CCN(c1ccccc1)S(=O)(=O)c1cccc(C(=O)Nc2ccncc2)c1,21µM*,-15%,nt,23µM*,3%,-1%
COc1ccc([C@@H]2C[C@H]3CN(Cc4ccccc4OC)C(=O)[C@]34CCCN24)cc1C,18µM*,3%,-3%,?,-15%,-3%
Cc1ccc(C)c(CN2CCC(CNC(=O)C(CC(C)C)N3Cc4ccccc4C3=O)CC2)c1 (centres undefined),12µM*,nt,4%,?,6%,-8%
O=C1Nc2ccccc2N=C(c2ccc3c(c2)OCO3)C1N(C(=O)c1ccc2ccccc2c1)C1CC1 (centres undefined),21µM*,3%,nt,16µM*,nt,nt
NC(COCc1ccccc1)c1csc(NC(=O)Nc2cccc(Cl)c2)n1 (centres undefined),?,4%,nt,23µM*,nt,nt
Cc1cccc(N(Cc2ccccc2)C(=O)c2cc(S(=O)(=O)N3CCOCC3)ccc2Cl)c1,15µM*,1%,0%,15µM*,3%,-10%
NCCNc1cc(N2CCCC2)ccc1[N+](=O)[O-],?,-13%,-6%,23µM*,-5%,-5%
CNC[C@H](CC1CCCCC1)NC[C@H](CO)NCCc1cccc(C(F)(F)F)c1,5.8µM*,-9%,nt,7.3µM*,-1%,-6%
CCOC(=O)C1CCN(C(=O)c2cc3c(=O)n4ccccc4nc3s2)CC1,4%,-6%,2%,11%,2%,-36%
